Results as given in the antibiotic and cytotoxicity screens of Wong et al. (2023).
Screen size: about 39,000 compounds; about 1,500 (3.8%) were called active. Only a selection was taken, and actives are over-represented in it overall.

The compounds below were run on HSkMC (human skeletal muscle cells) (assay: cytotoxicity call (relative viability < 0.9)). Conditions: 10 µM.
For `Cc1noc(C)c1S(=O)(=O)Nc1ccc2c(c1)C(=O)N([C@H](C)CO)C[C@@H](C)[C@@H](CN(C)C)OCCCC[C@H](C)O2`, the cytotoxicity call was “inactive”.
`CN1CCN(C(=O)[C@@H]2[C@@H](CO)[C@@H]3Cn4c(cccc4=O)[C@H]2N3S(=O)(=O)c2ccccc2F)CC1` was tested, and the cytotoxicity call was “inactive”.
In the case of `C[C@@H]1CN([C@H](C)CO)C(=O)c2cccc(NC(=O)Nc3ccc(C(F)(F)F)cc3)c2O[C@@H]1CN(C)C(=O)Nc1ccc2c(c1)OCO2`, the cytotoxicity call is reported as “inactive”.
In the case of `C[C@@H]1CN([C@@H](C)CO)C(=O)c2cc(NS(=O)(=O)c3ccc(F)cc3)ccc2O[C@@H](C)CCCCO[C@@H]1CN(C)S(=O)(=O)c1cn(C)cn1`, the cytotoxicity call is reported as “inactive”.
`C[C@H]1CN([C@@H](C)CO)C(=O)c2cccc(NC(=O)Nc3ccccc3)c2O[C@H]1CN(C)Cc1ccc(-c2ccccc2)cc1` was tested, and the cytotoxicity call was “inactive”.
`C[C@H]1CN([C@@H](C)CO)C(=O)c2cccc(NC(=O)Nc3ccc(C(F)(F)F)cc3)c2O[C@@H]1CN(C)Cc1ccncc1` was tested, and the cytotoxicity call was “inactive”.
In the case of `C=CCn1c(=O)c2cnc(Nc3ccc(N4CCN(C)CC4)cc3)nc2n1-c1cccc(C(C)(C)O)n1`, the cytotoxicity call is reported as “inactive”.
`O=C(C[C@H]1CC[C@H]2[C@@H](COC[C@@H](O)CN2Cc2ccccc2F)O1)N[C@@H]1CCN(Cc2ccccc2)C1` was tested, and the cytotoxicity call was “inactive”.
In the case of `COc1cccc(-c2cn(CC[C@H]3CC[C@H](NC(=O)CN(C)C)[C@H](CO)O3)nn2)c1`, the cytotoxicity call is reported as “inactive”.
`COc1ccc([Si](C)(C)[C@@H]2[C@@H](CCO)O[C@]3(C(=O)N(Cc4ccc(N5C(=O)c6ccccc6Oc6ccccc65)cc4)c4ccccc43)[C@H]2C)cc1` was tested, and the cytotoxicity call was “inactive”.
With `Cc1c(C(=O)Nc2ccc(Oc3ccnc4cc(OCC(C)(C)O)ccc34)c(F)c2)c(=O)n(-c2ccccc2)n1C` the cytotoxicity call was “active”.
`COCC#Cc1ccc([C@H]2[C@H](CO)N3C(=O)CN(C(=O)CN4CCOCC4)C[C@@H]23)cc1` was tested, and the cytotoxicity call was “inactive”.
For `C[C@H]1CCCCO[C@@H](CN(C)Cc2ccc(C(=O)O)cc2)[C@@H](C)CN([C@@H](C)CO)C(=O)c2cc(NC(=O)Nc3cccc4ccccc34)ccc2O1`, the cytotoxicity call was “inactive”.
With `O=C(O)c1ccc(O)c(O)c1` the cytotoxicity call was “inactive”.
`Cc1noc(C)c1S(=O)(=O)Nc1ccc2c(c1)CC(=O)N([C@@H](C)CO)C[C@H](C)[C@@H](CN(C)CC1CC1)O2` was tested, and the cytotoxicity call was “inactive”.
For `Cn1cnc(S(=O)(=O)N2C[C@@H](O)COC[C@@H]3O[C@@H](CC(=O)NC4Cc5ccccc5C4)CC[C@H]32)c1`, the cytotoxicity call was “inactive”.
`COc1ccccc1CNC(=O)C[C@@H]1C[C@H]2c3cc(NC(=O)C4CCOCC4)ccc3O[C@H]2[C@@H](CO)O1` was tested, and the cytotoxicity call was “inactive”.
`CCOC(=O)[C@H]1C/C=C/C[C@H](C(=O)OCC)C(=O)O[C@H]2[C@@H](OC)O[C@H](CO)[C@@H](OC(=O)Nc3ccc(Br)cc3)[C@@H]2OC1=O` was tested, and the cytotoxicity call was “active”.
In the case of `CN1CCN(C(=O)C[C@H]2CC[C@@H]3[C@H](COC[C@@H](O)CN3C(=O)Nc3ccc4c(c3)OCO4)O2)CC1`, the cytotoxicity call is reported as “inactive”.
In the case of `COc1ccc(NC(=O)N(C)C[C@@H]2Oc3c(NC(=O)C4CC4)cccc3C(=O)N([C@@H](C)CO)C[C@@H]2C)cc1`, the cytotoxicity call is reported as “inactive”.
`C[C@@H]1CN([C@@H](C)CO)C(=O)c2cc(NC(=O)C3CCCCC3)ccc2O[C@@H]1CN(C)Cc1ccc(C(F)(F)F)cc1` was tested, and the cytotoxicity call was “inactive”.
With `COc1cc2ncnc(Oc3cccc(NC(=O)Nc4cc(C(C)(C)C(F)(F)F)on4)c3)c2cc1OC` the cytotoxicity call was “inactive”.
`C[C@@H]1CN([C@@H](C)CO)C(=O)c2cc(NC(=O)CCN3CCOCC3)ccc2O[C@@H]1CN(C)C(=O)Nc1ccc2c(c1)OCO2` was tested, and the cytotoxicity call was “inactive”.
`O=C(O)c1cn(C2CC2)c2cc(N3CCC(O)(COc4ccc(N5C[C@H](CO)OC5=O)cc4F)CC3)c(F)cc2c1=O` was tested, and the cytotoxicity call was “inactive”.
`COc1ccc(CCN2C(=O)[C@@]3(c4ccc([N+](=O)[O-])cc4)CC(=O)N(CC45CC6CC(CC(C6)C4)C5)[C@@H]3c3ccc(CO)cc32)cc1` was tested, and the cytotoxicity call was “inactive”.
In the case of `COc1ccc2c3c(n(c2c1)C)[C@H](CO)N(C[C@]13CN(Cc2cccc(c2)F)C1)C(=O)C1CCOCC1`, the cytotoxicity call is reported as “inactive”.
For `COc1ccc(-c2cnc3c(c2)C(=O)N([C@@H](C)CO)C[C@@H](C)[C@@H](CN(C)C(=O)C2CCOCC2)O3)cc1`, the cytotoxicity call was “inactive”.
In the case of `C[C@@H]1CN([C@@H](C)CO)C(=O)c2cc(NS(=O)(=O)c3ccccc3)ccc2O[C@@H](C)CCCCO[C@@H]1CN(C)C(=O)Nc1ccc(C(F)(F)F)cc1`, the cytotoxicity call is reported as “active”.
For `COc1ccc(S(=O)(=O)N(C)C[C@@H]2Oc3ccc(NC(=O)c4ccncc4)cc3CC(=O)N([C@H](C)CO)C[C@H]2C)cc1`, the cytotoxicity call was “inactive”.
`COc1ccc(C#Cc2cccc(-c3nc(C(=O)N4CCN(Cc5ccccc5)CC4)cc4c3[C@@H](CCO)N(S(=O)C(C)(C)C)C4)c2)cc1OC` (some centres not stated) was tested, and the cytotoxicity call was “inactive”.
In the case of `Cc1noc(C)c1S(=O)(=O)Nc1ccc2c(c1)C(=O)N([C@@H](C)CO)C[C@H](C)[C@H](CN(C)S(=O)(=O)c1cccs1)O2`, the cytotoxicity call is reported as “inactive”.
`COc1ccc(CN(C)C[C@H]2OCCCC[C@@H](C)Oc3ccc(NC(=O)c4ccccc4)cc3C(=O)N([C@H](C)CO)C[C@H]2C)cc1` was tested, and the cytotoxicity call was “inactive”.
In the case of `C[C@@H]1CN([C@@H](C)CO)C(=O)c2c(c3ccccc3n2C)-c2ccccc2CO[C@H]1CN(C)Cc1ccc(-c2ccccc2)cc1`, the cytotoxicity call is reported as “inactive”.
In the case of `CCn1c(-c2nonc2N)nc2cncc(C(=O)N3CC[C@H](N)C3)c21`, the cytotoxicity call is reported as “active”.
In the case of `CC(C)(C)[S@](=O)N1Cc2cc(C(=O)NCCc3ccncc3)nc(-c3cccc(-c4ccccc4)c3)c2[C@@H]1CCO`, the cytotoxicity call is reported as “inactive”.
`COCC(=O)N1C[C@@H](C)[C@H](OC)CN(C)C(=O)c2ccc(NC(=O)c3ccc(OC)cc3)cc2OC[C@H]1C` was tested, and the cytotoxicity call was “inactive”.
In the case of `CC(C)[Si]1(C(C)C)OCc2cc(-c3ccc(-c4ccc(Cl)c(Cl)c4)o3)nc(-c3ccccc3)c21`, the cytotoxicity call is reported as “inactive”.
With `C[C@@H]1CN([C@@H](C)CO)C(=O)c2c(c3ccccc3n2C)-c2ccccc2CO[C@H]1CN(C)Cc1ccc(C(F)(F)F)cc1` the cytotoxicity call was “active”.
With `O=C(C[C@@H]1CC[C@H](NS(=O)(=O)c2ccc(F)cc2)[C@H](CO)O1)NCc1ccc(Cl)c(Cl)c1` the cytotoxicity call was “inactive”.
`OC[C@H]1O[C@H](Nc2ccccc2)C[C@@H]1O` was tested, and the cytotoxicity call was “inactive”.
In the case of `C[C@@H]1CN([C@H](C)CO)C(=O)c2cc(NC(=O)NC3CCCCC3)ccc2O[C@@H](C)CCCCO[C@H]1CN(C)S(=O)(=O)c1cccs1`, the cytotoxicity call is reported as “inactive”.
With `COc1ccc2c3c(n(c2c1)C)[C@H](CO)N(C[C@]13CCN(CC1)C(=O)c1ccccc1)C(=O)Nc1ccccc1F` the cytotoxicity call was “active”.
With `C[C@@H]1CN([C@H](C)CO)C(=O)c2c(c3ccccc3n2C)-c2ccccc2CO[C@@H]1CN(C)S(=O)(=O)c1ccc(C(F)(F)F)cc1` the cytotoxicity call was “inactive”.
For `CC(=O)[C@]1(N)Cc2c(O)c3c(c(O)c2[C@@H](O[C@H]2C[C@H](O)[C@H](O)CO2)C1)C(=O)c1ccccc1C3=O`, the cytotoxicity call was “active”.
`COc1ccc(O)cn1` was tested, and the cytotoxicity call was “inactive”.
`C[C@H](CO)N1C[C@H](C)[C@H](CN(C)C(=O)Nc2ccc(C(F)(F)F)cc2)OCCCC[C@H](C)Oc2ccc(NS(=O)(=O)c3ccccc3)cc2C1=O` was tested, and the cytotoxicity call was “inactive”.
For `C[C@H](CO)N1C[C@H](C)[C@H](CN(C)Cc2ccc(C(F)(F)F)cc2)Oc2ccc(NC(=O)Nc3ccc4c(c3)OCO4)cc2C1=O`, the cytotoxicity call was “inactive”.
For `C[C@H]1CCCCO[C@@H](CN(C)Cc2ccc3c(c2)OCO3)[C@@H](C)CN([C@@H](C)CO)C(=O)c2cc(NC(=O)Nc3ccc(C(F)(F)F)cc3)ccc2O1`, the cytotoxicity call was “active”.
`C[C@@H]1CN([C@H](C)CO)C(=O)Cc2cc(NC(=O)CCCCCC(=O)Nc3ccccc3N)ccc2O[C@@H]1CN(C)Cc1ccc(-c2ccccc2)cc1` was tested, and the cytotoxicity call was “active”.
For `CCC(C)C1OC2(C=CC1C)CC1CC(CC=C(C)C(OC3CC(OC)C(OC4CC(OC)C(NC(C)=O)C(C)O4)C(C)O3)C(C)C=CC=C3COC4C(O)C(C)=CC(C(=O)O1)C34O)O2` (configuration not stated), the cytotoxicity call was “inactive”.
`C[C@@H]1CN([C@@H](C)CO)C(=O)c2cccc(NC(=O)NC3CCCCC3)c2O[C@H]1CN(C)Cc1ccc(C(F)(F)F)cc1` was tested, and the cytotoxicity call was “inactive”.
For `C[C@H]1CN([C@@H](C)CO)C(=O)c2cccc(NC(=O)c3ccc(-c4nccs4)cc3)c2O[C@H]1CN(C)C(=O)Nc1ccc(C(F)(F)F)cc1`, the cytotoxicity call was “inactive”.
For `c1ccc(CNc2ccc3c(ccc4c5ccccc5[nH]c34)n2)cc1`, the cytotoxicity call was “active”.
For `CN1C(=O)c2cc(NC(=O)c3ccc(F)c(F)c3)ccc2OC[C@@H]2O[C@H](CC(=O)N3CCOCC3)CC[C@@H]21`, the cytotoxicity call was “inactive”.
For `COc1ccc(NC(=O)N(C)C[C@H]2OCCCC[C@@H](C)Oc3ccc(NS(=O)(=O)c4ccc(Cl)cc4)cc3C(=O)N([C@@H](C)CO)C[C@@H]2C)cc1`, the cytotoxicity call was “inactive”.
With `C[C@H](CO)N1C[C@H](C)[C@@H](CN(C)S(=O)(=O)c2cn(C)cn2)Oc2ccc(NC(=O)NC3CCCCC3)cc2C1=O` the cytotoxicity call was “inactive”.
`C[C@H]1CN([C@@H](C)CO)C(=O)c2cc(NS(=O)(=O)c3ccc(Cl)cc3)ccc2O[C@H]1CN(C)Cc1ccc(C(F)(F)F)cc1` was tested, and the cytotoxicity call was “inactive”.
`COc1ccc(NC(=O)N(C)C[C@H]2Oc3ncc(C#CCN(C)C)cc3C(=O)N([C@@H](C)CO)C[C@@H]2C)cc1` was tested, and the cytotoxicity call was “inactive”.
`C[C@H]1CN([C@@H](C)CO)C(=O)c2ccccc2-c2ccccc2CO[C@@H]1CN(C)C(=O)Nc1cccc(F)c1` was tested, and the cytotoxicity call was “inactive”.
For `C[C@H](CO)N1C[C@H](C)[C@H](CN(C)S(C)(=O)=O)OCCCC[C@H](C)Oc2ccc(NS(=O)(=O)c3ccc(F)cc3)cc2C1=O`, the cytotoxicity call was “inactive”.
With `C[C@H]1CN([C@@H](C)CO)C(=O)c2cccc(NC(=O)Nc3ccc(F)cc3)c2O[C@H]1CN(C)C(=O)Nc1cccc2ccccc12` the cytotoxicity call was “inactive”.
`COc1ccc(NC(=O)Nc2ccc3c(c2)C(=O)N([C@@H](C)CO)C[C@H](C)[C@@H](CN(C)Cc2ccc(C(=O)O)cc2)OCCCC[C@@H](C)O3)cc1` was tested, and the cytotoxicity call was “inactive”.
`CC1(C)CCC(c2ccc(Cl)cc2)=C(CN2CCN(c3ccc(C(=O)NS(=O)(=O)c4ccc(N[C@@H](CCN5CCOCC5)CSc5ccccc5)c(S(=O)(=O)C(F)(F)F)c4)cc3)CC2)C1` was tested, and the cytotoxicity call was “active”.
In the case of `COc1ccc(CN(C)C[C@@H]2Oc3ccc(NC(=O)Nc4cccc5ccccc45)cc3CC(=O)N([C@H](C)CO)C[C@H]2C)cc1`, the cytotoxicity call is reported as “inactive”.
`COc1ccc(NC(=O)Nc2cccc3c2O[C@H](CN(C)Cc2ccc(Cl)c(Cl)c2)[C@@H](C)CN([C@@H](C)CO)C3=O)cc1` was tested, and the cytotoxicity call was “active”.
In the case of `CC(C)NC(=O)N(C)C[C@@H]1OCc2cnnn2CCCC(=O)N([C@@H](C)CO)C[C@@H]1C`, the cytotoxicity call is reported as “inactive”.
`COc1ccc2c3c([nH]c2c1)[C@H](CO)N(C[C@]13CN(C)C1)C(=O)CN1CCOCC1` was tested, and the cytotoxicity call was “inactive”.
With `CC(=O)N(C)C[C@@H]1Oc2ncc(C#CC(C)(C)O)cc2C(=O)N([C@@H](C)CO)C[C@@H]1C` the cytotoxicity call was “active”.
For `C[C@@H]1CN([C@H](C)CO)C(=O)Cc2cc(NC(=O)Nc3ccc(C(F)(F)F)cc3)ccc2O[C@@H]1CN(C)S(=O)(=O)c1ccc(Cl)cc1`, the cytotoxicity call was “active”.
With `O=C(O)CC[C@H]1CCCCN1` the cytotoxicity call was “inactive”.
In the case of `Cc1ccc(S(=O)(=O)Nc2ccc3c(c2)CC(=O)N([C@@H](C)CO)C[C@@H](C)[C@H](CN(C)Cc2ccc(C(F)(F)F)cc2)O3)cc1`, the cytotoxicity call is reported as “inactive”.
With `C[C@@H]1CN([C@H](C)CO)C(=O)c2cccc(NC(=O)Nc3ccc(C(F)(F)F)cc3)c2O[C@H]1CN(C)C(=O)NC1CCCCC1` the cytotoxicity call was “inactive”.
